# An excerpt weighted towards active compounds, which were near 4.8% of everything screened.
# TIM10 inh: inhibits growth of TIM10 yeast strain. S. cerevisiae TIM10 strain growth, BacTiter-Glo luminescence, 24 h. inhibition, % at 10 µM. 330,000 compounds, 1.4% hits;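 active means inhibition of 40% or more at the single tested concentration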;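 further: wild-type TIM10 isogenic control strain grown at permissive 25 °C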
# NALP1 inh: inhibitors of NALP1 inflammasome in yeast | S. cerevisiae NALP1/ASC/caspase-1 growth, X-gal OD620, 72 h | inhibition, % at 10 µM | 280,000 compounds, 0.61% hits; in the data active means inhibition mostly above about 24%, no sharp cut-off; inactive means mostly below about 32%
# tim23-1 inh: tim23-1 yeast growth inhibition. S. cerevisiae tim23-1 growth, BacTiter-Glo luminescence, 24 h. inhibition, % at 20 µM. 330,000 compounds, 1.3% hits;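 active means growth inhibition of the mutant yeast at or above 50%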;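 further: temperature-sensitive mutant grown at 25 °C; plate controls were DMSO-treated mutant yeast for no effect and medium wells lacking yeast for full effect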
# PfHsp90 set2: reduces growth (ATP signal) of yeast expressing P. falciparum Hsp90; 310,000 compounds, 0.32% hits; S. cerevisiae expressing PfHsp90, BacTiter-Glo ATP, 48 h; yeast lacking PDR1 and PDR3 efflux regulators; inhibition, % at 9.4 µM;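 active means every replicate shows inhibition above about 80%, whatever the replicate mean, limit read from the data; inconclusive means mean inhibition reaches the set limit but some replicate falls short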;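 further: 0% = DMSO neutral controls and 100% = 20 µM radicicol positive controls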
# SKKanGAS inh: inhibitors of SKKanGAS S. pyogenes growth in kanamycin (SK-promoter or general growth effect); BacTiter-Glo, 6 h; inhibition, % at 7.5 µM; 300,000 compounds, 1.3% hits; AID 1662;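 active means mean replicate score, as percent of positive control median, at least 50; inconclusive means mean below 50 but one replicate at or above 50; inactive means mean and every replicate below 50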;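 further: strain carries kanamycin resistance gene driven by streptokinase promoter and grows in 40 µg/ml kanamycin; loss of luminescence reflects streptokinase promoter inhibition or plain growth inhibition; 0% = median of DMSO wells and 100% = positive control at its reference dose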
# tim10-1 inh: tim10-1 yeast growth inhibition. S. cerevisiae tim10-1 ts strain growth, BacTiter-Glo, 24 h. inhibition, % at 20 µM. 330,000 compounds, 2.2% hits;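 active means inhibition of at least 40%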;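 further: mutant grown at 25 °C; 0% = DMSO wells with yeast and 100% = wells holding no yeast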
# tim10-1 conf: confirmation of tim10-1 mutant yeast growth inhibitors; shares compounds with tim10-1 inh; S. cerevisiae tim10-1 ts strain growth, BacTiter-Glo, 24 h; inhibition, % at 20 µM; 7,400 compounds, 56% hits;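 active means inhibition of yeast growth at or above a set limit in either of two repeat tests at 20 µM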;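 further: tim10-1 mutant grown at permissive 25 °C to find synthetic lethal compounds; 0% = DMSO yeast wells and 100% = medium wells without yeast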
# TIM10 conf: TIM10 yeast growth inhibition, confirmed. shares compounds with TIM10 inh. S. cerevisiae tim10 strain growth, BacTiter-Glo luminescence, 24 h. inhibition, % at 10 µM. 4,600 compounds, 63% hits;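 active means inhibition of yeast growth at or above a set limit in either of two replicates at 10 µM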;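 further: this counterscreen used the strain with wild-type TIM10; 0% = yeast with DMSO and 100% = medium wells lacking yeast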
# tim23-1 conf: confirmation of tim23-1 mutant yeast growth inhibitors; S. cerevisiae tim23-1 growth, BacTiter-Glo luminescence, 24 h; 4,400 compounds, 83% hits; AID 463218; shares compounds with tim23-1 inh; inhibition, % at 20 µM;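 active means inhibition above about 39% in either of two replicate wells at 20 µM, limit read from the data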;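 further: temperature-sensitive tim23-1 mutant grown at 25 °C; 0% = DMSO wells with yeast and 100% = medium wells without yeast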
# * hit, by the source's call; ? = inconclusive; · = no result given.
SMILES,TIM10 inh,NALP1 inh,tim23-1 inh,PfHsp90 set2,SKKanGAS inh,tim10-1 inh,tim10-1 conf,TIM10 conf,tim23-1 conf
N/C(=N\OC(=O)c1ccccc1Cl)c1ccccc1,47*,12,57*,-10,-2,52*,55*,43*,52*
C=C1CCc2c([nH]c3ccc(OCC(C)C)cc23)C1=O,38,10,59*,-8,-4,47*,23,·,57*
Cc1nc(C/C(=N\Nc2ccccc2)c2ccc(O)cc2O)cs1,27,11,29,-10,-4,25,·,·,·
O=c1oc(-c2ccccc2Br)nc2ccccc12,30,0,59*,9,-1,49*,40*,·,71*
Cc1ccc(-c2nc(Nc3ccc(N4CCOCC4)cc3)c3ccccc3n2)cc1,22,0,47,-2,41,31,·,·,·
O=C(COC(=O)c1ccc([N+](=O)[O-])s1)NCc1ccccc1,54*,30,51*,9,3,41*,41*,32*,33
O=C1CC(c2ccccc2)CC(O)=C1C=Nc1cccc(Cl)c1 (stereo unspecified),90*,34,85*,105*,3,89*,79*,94*,85*
COCCN(CCOC)Cc1cc(=O)oc2cc3c(cc12)CCC3,-5,8,17,·,-4,28,·,·,·
O=[N+]([O-])c1cccc(/C=N/n2c(C3CCCCC3)n[nH]c2=S)c1,16,18,26,-1,-4,26,·,·,·
O=C1c2c(Br)c(Br)c(Br)c(Br)c2C(=O)N1c1ccccn1,69*,6,86*,-14,-5,76*,75*,75*,58*
CC1CCN(C2=NC(=O)/C(=C/c3ccccc3F)S2)CC1,13,9,52*,22,5,46*,35*,·,53*
O=[N+]([O-])c1cnc(Nc2ccc(Cl)cn2)c([N+](=O)[O-])c1,50*,-3,73*,-41,11,73*,69*,33*,81*
O=C1N=C(N2CCCCC2)S/C1=C\c1ccncc1,10,7,18,9,-7,13,·,·,·
COc1ccc(NCc2nc3ccccc3n2CCOc2ccccc2)cc1,14,33,77*,-20,25,49*,40*,·,81*
O=C(c1ccccc1)c1ccc2cc(O)ccc2c1,26,8,59*,-14,11,48*,35*,·,53*
CCCCCCCCCCC[N+](C)(C)CC/C=C1/c2ccccc2Sc2ccc(Cl)cc21,82*,14,89*,107*,90*,98*,97*,82*,94*
O=C(O)c1ccc(-c2nc(-c3ccccc3)c(-c3ccccc3)[nH]2)cc1,-4,26,-12,-21,14,-5,·,·,·
O=S1(=O)C=C(Sc2nc3ccccc3s2)c2ccccc21,77*,12,66*,·,-11,69*,65*,86*,12
Cc1ccccc1C(=O)Nc1ccc(Br)cn1,-8,32,21,-9,2,-1,·,·,·
COc1ccc(N2CCN(CC(=O)c3ccccc3)CC2)cc1,16,21,12,0,1,29,·,·,·
NC(=O)CN1C(=O)C(O)(CC(=O)/C=C\C=C\c2ccccc2)c2ccccc21 (stereo unspecified),6,8,16,-25,-16,-6,·,·,·
CC1CCCCN1C(=O)CNCC1CCCO1 (stereo unspecified),3,5,3,20,-1,-10,·,·,·
Cc1cccc(CCNS(=O)(=O)c2ccc(S(=O)(=O)N3CCC(C)CC3)cc2)c1,-5,·,-18,-14,-6,14,·,·,·
Cc1ccc(/C(N)=N/OC(=O)/C=C/c2ccccc2)cc1,72*,-2,67*,-35,-3,60*,47*,78*,77*
CC(=O)c1ccc(S(=O)(=O)N2CCN(C(=O)c3ccc(N)c([N+](=O)[O-])c3)CC2)cc1,9,·,13,2,·,1,·,·,·
SMILES,TIM10 inh,NALP1 inh,tim23-1 inh,PfHsp90 set2,SKKanGAS inh,tim10-1 inh,tim10-1 conf,TIM10 conf,tim23-1 conf
COc1ccc2c(c1)c1ccc3c(c1n2C)C(=O)C=CC3=O,55*,4,68*,7,·,47*,60*,93*,-19
N#CC1=C(N)OC(c2ccccc2)=C(C#N)C1c1ccc2c(c1)OCO2 (stereo unspecified),82*,13,72*,-35,-2,62*,56*,71*,75*
CN1c2ccccc2-c2nc3ccccc3n2C1c1ccncc1 (stereo unspecified),19,10,9,11,-1,2,·,·,·
CNS(=O)(=O)Cc1ccc2[nH]cc(CCN(C)C)c2c1,8,11,-3,-8,0,8,·,·,·
Cc1cc(C)c(C(=O)CC(=O)c2ccccc2Cl)c(O)c1,39,4,65*,-6,83*,48*,36*,·,76*
Nc1ncnc2c1C1(CCCCC1)Cc1ccccc1-2,29,27,50*,0,-1,42*,30,·,27
Cc1ccccc1/C(N)=N/OC(=O)/C=C/c1ccccc1,76*,10,73*,-2,-10,76*,52*,68*,56*
O=S1(=O)CCN2C=C(Cl)C=C(Cl)C2=N1,4,8,6,12,-5,3,·,·,·
CCOC(=O)C1=C(SCC)c2cc3c(n2C1=O)CCCC3,59*,6,59*,25,·,65*,48*,-12,61*
Cc1cccc(CS(=O)(=O)c2nnc([C@H](Cc3ccccc3)NC(=O)OC(C)(C)C)o2)c1,54*,-7,55*,112*,79*,69*,51*,52*,61*
CC1=C(C)C(=O)N(CCC(=O)O)C1=O,-4,33,5,·,-4,13,·,·,·
Cn1c2ccccc2c2nnc(SC3CCOC3=O)nc21 (stereo unspecified),-14,-38,4,8,1,20,·,·,·
COc1ccc(/C=C\C(=O)c2c(O)ccc3c(C)cc(=O)oc23)cc1OC,47*,11,54*,-18,-6,53*,50*,51*,52*
Cn1c(COc2ccccc2O)[n+](C)c2ccccc21,13,-2,9,-14,4,0,·,·,·
O=c1oc(Cl)c(Cl)c2ccccc12,10,·,64*,14,·,45*,7,·,88*
O=C(CN(c1ccc(Cl)c(Cl)c1)S(=O)(=O)c1ccccc1)N1CCc2ccccc2C1,5,0,15,1,19,12,·,·,·
O=C1CSc2ccc(C(=O)O)cc2N1,5,19,-4,6,4,15,·,·,·
OCc1ccc(O)c2ncccc12,-1,8,-7,12,5,-15,·,·,·

# Assay outcomes as filed in PubChem BioAssay.
